Rows were chosen to be rich in hits. Some 3.2% of all compounds tested hit in one or more screens of this group.
DENV2 CPE: inhibitors of DENV2 cytopathic effect, primary screen, cell-based, plate reader, single concentration | 1.7% of 350,000 active | DENV2-infected cells, cytopathic effect rescue | CPE inhibition, % at 9.99 µM; in the data active means CPE inhibition above about 20%, passing the limit was not always enough; tested in BHK-21 cells;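 further: 0% = median of neutral control wells and 100% = median of positive control wells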
PGC1a acetyl inh: inhibitors of PGC1a acetylation signal, primary screen, cell-based, U2OS, AlphaScreen, inhibitor mode; AlphaScreen anti-acetyl-lysine; with virally co-expressed GCN5 acetyltransferase; inhibition, % at 15.6 µM; 0.17% of 350,000 active; AID 651687, 2012;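 active means every replicate shows inhibition of at least 40%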;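 further: 0% = neutral control wells and 100% = positive control wells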
rRNA inh HTS: reduced GFP signal of wild-type E. coli, primary screen, bacterial rRNA inhibitor project, GFP/RFP fluorescence, OD600, single point; E. coli WT GFP vs humanized-ribosome RFP mutants, 24 h; active compounds read low; DMSO median 0, no signal -100; GFP signal change (wild-type ribosome), % (concentration not given with the values); 1.6% of 350,000 active;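 active means significant combined selectivity score with lowered wild-type GFP, culture density cut under 30%, mutant RFP and density less affected; inactive means any of these conditions unmet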
CaV13 FRET inh: Disruptors of the CACNA1D IQ motif to Ca2+-dependent inactivation inhibitor domain association, primary screening, Förster resonance energy transfer in intact living …; HEK cells, CFP/YFP FRET ICDI-IQ, plate reader, 10 min; percent FRET-ratio fall versus neutral wells; inhibition, % at 12.3 µM; 0.098% of 340,000 active;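 active means mean replicate inhibition of at least 30% and at least 1% of replicates passing that level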;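 further: 0% = median of the neutral control wells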
ERAP1 HTS inh: human ERAP1 aminopeptidase inhibitors, primary screen, biochemical, single point, plate reader. recombinant ERAP1, Leu-AMC fluorescence, 60 min. inhibition, % at 10.7 µM. 0.15% of 340,000 active. AID 652197, 2013;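 active means mean replicate inhibition of at least 30%, or all replicates individually reaching that 30% level; inactive means mean below 30% and not every replicate reaching it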;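 further: 0% = neutral control wells and 100% = L-leucinethiol positive control wells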
INS-1E GSIS act: GLuc luminescence reporter in INS-1E cells, primary screen for activators of glucose-dependent secretion of insulin. INS-1E GLuc reporter insulin secretion, 2-3 h. activation, % at 16.6 µM. 0.61% of 370,000 active. AID 743287, 2014;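 active means lowest replicate activation of at least 40%, so every replicate reaches that level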;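 further: 0% = median of neutral control wells and 100% = median of IBMX positive control wells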
Starred values were filed as active, the others as inactive; x = no result shown; ! = a repeat was not active.

SMILES	DENV2 CPE	PGC1a acetyl inh	rRNA inh HTS	CaV13 FRET inh	ERAP1 HTS inh	INS-1E GSIS act
Cc1ccc2[nH]c3c(Cl)ncnc3c2c1	6	22	-29*	-5	4	-16
COc1ccccc1NC(=O)Nc1sccc1-c1nc2ccccc2s1	17	10	-19	-4	-2	-4
O=c1c2ccccc2nc2c3ccccc3c(NCCO)nn12	73*	-7	-7	-4	-3	9
O=C(Cc1cccnc1)N1CC(=O)N2[C@H](CO)[C@@H](c3ccc(C4=CCCC4)cc3)[C@@H]2C1	-3	0	-3	x	0	10
COc1ccc(S(=O)(=O)Nc2ccc3c(c2)CC(=O)N([C@@H](C)CO)C[C@H](C)[C@@H](CN(C)Cc2ccc4c(c2)OCO4)O3)cc1	2	0	-39	x	0	-15
O=c1[nH]c2ccccc2cc1CN(Cc1cccnc1)S(=O)(=O)c1ccc([N+](=O)[O-])cc1	0	-6	-21*	-2	0	13
COc1ccc(S(=O)(=O)N(C)C[C@H]2OCCCC[C@H](C)Oc3ccc(NS(=O)(=O)c4ccc(C)cc4)cc3C(=O)N([C@@H](C)CO)C[C@@H]2C)cc1	10	-8	-1	x	-1	-9
O=C(C1CC1)N1CC2(C1)[C@H](c1ccccc1)[C@H](CO)N2C(=O)CC1CC1	0	9	1	x	6	24
COc1ccccc1N(CN1C(=O)c2ccccc2C1=O)C(=O)c1cccc(C)c1	6	x	-30*	-2	-3	-21
Cc1cccc(-n2c(-c3ccc(Br)o3)n[nH]c2=S)c1	-4	x	-20*	-5	2	2
CN(Cc1ccccc1)S(=O)(=O)c1ccc(Cl)c(C(=O)OCC(=O)NC2CCS(=O)(=O)C2)c1 (stereo not drawn)	32*	-3	-12	-6	1	2
CCOC(=O)[C@]12CCCC=C1N(CCC1=CCCCC1)C(=O)[C@H](CC(=O)NCc1cccc(C(F)(F)F)c1)C2	14	x	x	-14	0	-32
CCC(=O)Nc1ccc2c(c1)C(=O)N(C)[C@H]1CC[C@@H](CC(=O)N[C@@H](C)c3ccccc3)O[C@H]1CO2	71*	4	-3	x	0	5
CCOc1ncccc1C(=O)OCC(=O)c1cccs1	-8	-14	-7	-7	-2	50*
C[C@H](CO)N1C[C@H](C)[C@@H](CN(C)Cc2ccc(-c3ccccc3)cc2)Oc2c(NC(=O)c3nc4ccccc4s3)cccc2C1=O	-8	x	-3	x	3	38
O=C(NC(=O)c1cccc(F)c1)OC[C@@H]1CCCN2CCCC[C@H]12	6	7	7	-6	2	10
NS(=O)(=O)Oc1ccccc1	52*	10	26	-8	2	6
CCOC(=O)CSc1n[nH]c(=S)s1	4	x	0	-3	x	2
CCC1=C(OC(=O)N(CC)CC)N2C(=O)OC(=NCC3CC3)[C@]2(C)[C@H]2C1=CC[C@H]1C(=O)NC(=O)[C@H]12	46*	x	2	-5	-1	-13
C[C@H]1CN([C@@H](C)CO)C(=O)c2cc(NS(=O)(=O)c3cccs3)ccc2O[C@@H]1CN(C)S(=O)(=O)c1ccc(F)cc1	19	2	1	x	-7	-4
Cc1cnccc1CN(C)Cc1cn(C)nc1-c1ccc(Oc2ccccc2)cc1	-2	-2	-57	-3	-1	-10
Cc1ccc(S(=O)(=O)N(C)C[C@H]2Oc3ccc(NC(=O)c4ccncc4)cc3C(=O)N([C@@H](C)CO)C[C@H]2C)cc1	-2	13	0	x	2	2
O=C(C1CCCCC1)N1CC2(C1)[C@H](c1ccccc1)[C@@H](CO)N2CC1CCCC1	13	x	-5	x	0	-11
Cn1nc(C(F)(F)F)c(-c2ccc(Br)cc2)c1NC(=O)c1cccnc1	0	-33	-44*	-4	0	-28
CC(C)n1cnnc1SCC(=O)Nc1cccnc1Cl	68*	3	1	-2	3	8
SMILES	DENV2 CPE	PGC1a acetyl inh	rRNA inh HTS	CaV13 FRET inh	ERAP1 HTS inh	INS-1E GSIS act
O=S(=O)(c1ccccc1)N1CCN(c2ccnc3cc(Cl)ccc23)CC1	1	3	-38	-5	1	3
COCC(=O)Nc1ccc2c(c1)C(=O)N(C)C[C@H](OC)[C@H](C)CN(C(=O)c1ccccn1)[C@H](C)CO2	31*	8	4	x	1	2
C[C@@H]1CN([C@@H](C)CO)S(=O)(=O)c2ccc(/C=C/c3ccccc3)cc2O[C@H]1CN(C)C(=O)c1ccncc1	41*	5	-14	x	1	-47
CC(C)NC(=O)N(C)C[C@H]1Oc2c(NC(=O)NC3CCCCC3)cccc2C(=O)N([C@H](C)CO)C[C@H]1C	15	2	3	x	-1	9
CSc1ccc(C(=O)C2CCCN(C(=O)c3ccc4c(c3)no[n+]4[O-])C2)cc1 (stereo not drawn)	-4	11	0	-6	-4	42*
O=C(C[C@H]1C[C@@H]2c3cc(NS(=O)(=O)c4ccc(F)cc4)ccc3O[C@@H]2[C@@H](CO)O1)N1CCc2ccccc2C1	7	50*	-28	x	-4	-9
C[C@@H]1CN([C@@H](C)CO)C(=O)c2cc(-c3ccc(F)cc3)cnc2O[C@H]1CN(C)Cc1cncnc1	10	0	-4	x	-6	-4
CCOc1ccc(N(CC(=O)Nc2ccccc2OC)S(=O)(=O)c2ccccc2)cc1	-4	88*	-10	-4	-1	-19
C[C@H]1CN([C@@H](C)CO)C(=O)CCCn2cc(nn2)CO[C@H]1CN(C)S(=O)(=O)c1ccc2c(c1)OCCCO2	31*	5	3	x	-4	-2
Cc1ccc(-c2ccccc2[C@@H]2[C@H](C#N)N(C(=O)Cc3cccnc3)[C@H]2CO)cc1	26*	-11	-7	x	2	-15
O=C(c1cc(C2CC2)on1)N1CCN(C(c2ccccc2)c2ccccc2)CC1	40*	0	-11	-1	-4	-24
C[C@H]1CN(C)C(=O)c2cccc(N(C)C)c2O[C@H]1CN(C)S(C)(=O)=O	x	x	0	x	x	16
C[C@@H]1CN([C@H](C)CO)C(=O)Cc2cc(NC(=O)Nc3ccc(F)cc3)ccc2O[C@@H]1CN(C)S(=O)(=O)c1cccs1	-9	-9	-5	x	3	-13
Cc1cc(OC(C)C(=O)NCC(O)c2ccccc2)c2c(C)c(C)c(=O)oc2c1 (stereo not drawn)	1	2	-2	-14	3	28
C[C@H]1CCCCO[C@H](CN(C)S(=O)(=O)c2ccccc2)[C@@H](C)CN([C@@H](C)CO)C(=O)c2cc(NC(=O)Nc3ccc4c(c3)OCO4)ccc2O1	61*	-18	-1	x	-1	-1

Compound activity deposited in PubChem BioAssay by Broad Institute.
